# Data as given in the supplement of paper PMC10849652.
# The full data set covers some 7,900 targets. This sample favours those with a hit. About 0.6% of all pairs of compound and target were hits. A number with no mark means an inactive call.
# Assays:
# Assay in all cases: log2 fold change, soluble protein after heating vs DMSO (PISA); higher = thermal stabilisation; K562 cells, 10 uM, 30 min; active = over 0.2 and 3.5 SD of the protein, either way, in both replicates (recomputed)
# IRAK-1-4 Inhibitor I = compound: C1COCCN1CCN2C3=CC=CC=C3N=C2NC(=O)C4=CC(=CC=C4)[N+](=O)[O-] [IRAK-1-4 Inhibitor I]
# How it was run: (§1)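 K562 cells at 2×10^6 cells/mL were given 10 μM compound for 30 min. Aliquots then went through 3 min of heating across 48°C-58°C, were pooled, and were extracted in PBS with 0.5% NP-40 at 4°C, and the supernatant after 21,000xg for 90 min was quantified by TMTpro 16plex LC-MS/MS with channel sums equalised. Thermal stability relative to control samples, from duplicates, is given as log2 fold change.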
# ibrutinib = compound: C=CC(=O)N1CCC[C@@H](n2nc(-c3ccc(Oc4ccccc4)cc3)c3c(N)ncnc32)C1 [ibrutinib]
# How it was run: as §1
# [1] = compound: CC(=O)c1cnc2ccc(-c3cc(Cl)c(O)c(Cl)c3)nc2c1N[C@H]1CC[C@H](CN(C)C)CC1
# How it was run: as §1
# ralimetinib = compound: CC(C)(C)Cn1c(N)nc2ccc(-c3[nH]c(C(C)(C)C)nc3-c3ccc(F)cc3)nc21 [ralimetinib]
# How it was run: as §1
# [2] = compound: CC(C)(O)CC(=O)NCCn1ccc2ncnc(Nc3ccc(Oc4cccc(C(F)(F)F)c4)c(Cl)c3)c21
# How it was run: as §1
# [3] = compound: CC(C)C1=C2N=C(C=C(N2N=C1)NCC3=CC=CC=C3)NCCCCCCN
# How it was run: as §1
# [4] = compound: CC(C)C[C@@H](C=O)NC(=O)[C@H](CC(C)C)NC(=O)[C@H](CC(C)C)NC(=O)OCc1ccccc1
# How it was run: as §1
# pinometostat = compound: CC(C)N(C[C@H]1O[C@@H](n2cnc3c(N)ncnc32)[C@H](O)[C@@H]1O)[C@H]1C[C@@H](CCc2nc3cc(C(C)(C)C)ccc3[nH]2)C1 [pinometostat]
# How it was run: as §1
# [5] = compound: CC1=C(C(CC(=O)N1)C2=CC=C(C=C2)C(F)(F)F)C(=O)NC3=C(C=C4C(=C3)C=NN4)F
# How it was run: as §1
# [6] = compound: CC1=C(C2=C(C=C1)C(=O)C3=CC=CC=C3N2CCCN)C
# How it was run: as §1
# [7] = compound: CC1=C(C=C(C=C1)NC(=O)C2=CC(=CC=C2)C(C)(C)C#N)NC3=CC4=C(C=C3)N=CN(C4=O)C
# How it was run: as §1
# [8] = compound: CC1=C(C=C(C=C1)NC(=O)C2=CC(=CC=C2)N(C)C)NC(=O)C3=CC=C(C=C3)O
# How it was run: as §1
# [9] = compound: CC1=CC=C(C=C1)SC2=C3C=C(SC3=CN=C2)C(=O)N
# How it was run: as §1
# [10] = compound: CC1=NC(=CC=C1)C2=C(N=C(N2)C(C)(C)C)C3=CC4=NC=CN=C4C=C3
# How it was run: as §1
# Nexturastat A = compound: CCCCN(Cc1ccc(C(=O)NO)cc1)C(=O)Nc1ccccc1 [Nexturastat A]
# How it was run: as §1
# vemurafenib = compound: CCCS(=O)(=O)Nc1ccc(F)c(C(=O)c2c[nH]c3ncc(-c4ccc(Cl)cc4)cc23)c1F [vemurafenib]
# How it was run: as §1
# [11] = compound: CCCS(=O)(=O)Nc1ccc(F)c(C(=O)c2c[nH]c3ncc(Cl)cc23)c1F
# How it was run: as §1
# [12] = compound: CCCc1cc(C)[nH]c(=O)c1CNC(=O)c1cc(-c2ccnc(N3CCN(C)CC3)c2)cc2c1cnn2C(C)C
# How it was run: as §1
# givinostat = compound: CCN(CC)Cc1ccc2cc(COC(=O)Nc3ccc(C(=O)NO)cc3)ccc2c1 [givinostat]
# How it was run: as §1
# barasertib = compound: CCN(CCCOc1ccc2c(Nc3cc(CC(=O)Nc4cccc(F)c4)[nH]n3)ncnc2c1)CCOP(=O)(O)O [barasertib]
# How it was run: as §1
# Chain of UniProt P0CL80 (P0CL80 whole entry, looked up): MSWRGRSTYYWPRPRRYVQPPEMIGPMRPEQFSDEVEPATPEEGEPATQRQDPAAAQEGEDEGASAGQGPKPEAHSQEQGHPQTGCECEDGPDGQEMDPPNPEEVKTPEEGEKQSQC
# Chain of UniProt Q8WXD5 (Q8WXD5 whole entry, looked up): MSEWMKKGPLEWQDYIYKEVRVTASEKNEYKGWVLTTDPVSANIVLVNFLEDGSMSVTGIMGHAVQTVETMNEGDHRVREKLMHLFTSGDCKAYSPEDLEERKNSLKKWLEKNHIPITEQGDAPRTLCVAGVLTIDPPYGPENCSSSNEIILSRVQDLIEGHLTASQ
# Chain of UniProt P0C0S5 (P0C0S5 whole entry, looked up): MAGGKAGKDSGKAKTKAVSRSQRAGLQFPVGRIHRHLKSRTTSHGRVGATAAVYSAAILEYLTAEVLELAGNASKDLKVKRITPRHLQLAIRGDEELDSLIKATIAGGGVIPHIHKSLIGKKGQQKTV
# Chain of UniProt P40939 (P40939 whole entry, looked up): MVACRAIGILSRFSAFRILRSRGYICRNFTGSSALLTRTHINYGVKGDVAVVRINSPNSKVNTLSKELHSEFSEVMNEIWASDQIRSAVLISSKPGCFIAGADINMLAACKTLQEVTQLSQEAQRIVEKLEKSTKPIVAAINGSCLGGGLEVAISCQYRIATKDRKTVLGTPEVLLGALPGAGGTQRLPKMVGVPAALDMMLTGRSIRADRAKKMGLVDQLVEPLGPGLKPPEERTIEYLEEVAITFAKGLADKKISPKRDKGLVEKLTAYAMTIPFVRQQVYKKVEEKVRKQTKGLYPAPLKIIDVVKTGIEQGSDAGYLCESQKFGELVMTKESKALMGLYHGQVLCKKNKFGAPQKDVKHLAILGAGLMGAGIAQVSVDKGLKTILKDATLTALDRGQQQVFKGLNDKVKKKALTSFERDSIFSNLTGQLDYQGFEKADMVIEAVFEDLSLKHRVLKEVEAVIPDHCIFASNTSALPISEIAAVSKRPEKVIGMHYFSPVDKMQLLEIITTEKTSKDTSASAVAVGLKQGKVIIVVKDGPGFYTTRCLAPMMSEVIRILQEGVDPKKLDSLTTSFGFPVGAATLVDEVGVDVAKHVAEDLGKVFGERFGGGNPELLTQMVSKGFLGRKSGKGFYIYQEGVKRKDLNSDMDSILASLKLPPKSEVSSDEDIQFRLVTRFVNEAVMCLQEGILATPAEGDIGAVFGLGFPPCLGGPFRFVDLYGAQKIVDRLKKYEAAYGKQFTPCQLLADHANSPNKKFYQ
# Chain of UniProt Q7Z4V5 (Q7Z4V5 whole entry, looked up): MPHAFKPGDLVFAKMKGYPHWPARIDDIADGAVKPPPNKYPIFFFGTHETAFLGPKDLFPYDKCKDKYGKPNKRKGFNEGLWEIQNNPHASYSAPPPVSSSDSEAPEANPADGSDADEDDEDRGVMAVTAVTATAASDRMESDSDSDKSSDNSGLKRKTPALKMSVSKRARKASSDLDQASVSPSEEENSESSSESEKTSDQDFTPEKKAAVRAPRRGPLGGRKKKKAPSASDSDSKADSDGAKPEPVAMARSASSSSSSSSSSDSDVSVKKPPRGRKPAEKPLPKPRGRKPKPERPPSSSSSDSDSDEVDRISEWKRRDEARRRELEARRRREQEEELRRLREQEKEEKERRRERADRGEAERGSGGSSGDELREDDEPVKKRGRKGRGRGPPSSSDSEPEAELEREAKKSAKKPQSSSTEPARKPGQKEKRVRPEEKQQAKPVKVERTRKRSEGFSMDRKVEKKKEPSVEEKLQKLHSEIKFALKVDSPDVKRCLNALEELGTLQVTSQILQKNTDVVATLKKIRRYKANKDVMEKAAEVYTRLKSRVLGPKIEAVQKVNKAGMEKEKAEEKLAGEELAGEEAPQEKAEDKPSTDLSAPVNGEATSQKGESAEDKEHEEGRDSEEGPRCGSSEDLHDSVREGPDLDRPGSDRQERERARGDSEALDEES
# Chain of UniProt Q9UBN7 (Q9UBN7 whole entry, looked up): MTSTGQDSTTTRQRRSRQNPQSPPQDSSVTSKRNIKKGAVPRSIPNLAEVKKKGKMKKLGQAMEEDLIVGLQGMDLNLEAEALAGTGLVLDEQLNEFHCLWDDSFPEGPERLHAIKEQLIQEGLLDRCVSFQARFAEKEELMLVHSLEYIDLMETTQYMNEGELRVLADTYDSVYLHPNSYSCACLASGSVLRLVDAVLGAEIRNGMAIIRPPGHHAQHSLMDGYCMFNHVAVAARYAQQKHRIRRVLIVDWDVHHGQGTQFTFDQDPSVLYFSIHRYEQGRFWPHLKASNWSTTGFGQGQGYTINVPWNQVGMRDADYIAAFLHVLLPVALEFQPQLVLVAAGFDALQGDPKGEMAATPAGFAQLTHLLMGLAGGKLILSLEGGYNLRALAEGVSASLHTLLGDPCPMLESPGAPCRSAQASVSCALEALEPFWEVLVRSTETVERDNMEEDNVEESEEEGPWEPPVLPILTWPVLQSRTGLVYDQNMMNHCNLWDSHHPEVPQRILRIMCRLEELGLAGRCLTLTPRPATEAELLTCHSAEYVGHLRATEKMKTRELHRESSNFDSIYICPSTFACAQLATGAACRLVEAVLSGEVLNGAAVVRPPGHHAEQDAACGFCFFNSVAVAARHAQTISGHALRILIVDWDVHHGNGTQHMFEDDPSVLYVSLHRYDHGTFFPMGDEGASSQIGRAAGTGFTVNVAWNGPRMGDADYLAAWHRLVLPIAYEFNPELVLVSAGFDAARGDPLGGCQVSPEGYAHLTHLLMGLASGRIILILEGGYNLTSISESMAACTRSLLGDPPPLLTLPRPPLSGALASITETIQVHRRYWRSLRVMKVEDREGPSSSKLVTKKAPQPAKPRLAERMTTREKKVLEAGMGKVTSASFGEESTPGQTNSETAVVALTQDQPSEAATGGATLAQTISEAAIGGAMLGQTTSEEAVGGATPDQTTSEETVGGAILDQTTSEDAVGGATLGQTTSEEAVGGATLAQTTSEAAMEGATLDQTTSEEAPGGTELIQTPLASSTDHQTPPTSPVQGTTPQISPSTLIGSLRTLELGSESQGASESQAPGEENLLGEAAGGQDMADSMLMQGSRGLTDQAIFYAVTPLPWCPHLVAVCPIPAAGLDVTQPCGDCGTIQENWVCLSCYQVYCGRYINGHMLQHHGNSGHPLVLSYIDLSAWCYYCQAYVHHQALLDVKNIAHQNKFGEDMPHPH
# Chain of UniProt Q9Y3D6 (Q9Y3D6 whole entry, looked up): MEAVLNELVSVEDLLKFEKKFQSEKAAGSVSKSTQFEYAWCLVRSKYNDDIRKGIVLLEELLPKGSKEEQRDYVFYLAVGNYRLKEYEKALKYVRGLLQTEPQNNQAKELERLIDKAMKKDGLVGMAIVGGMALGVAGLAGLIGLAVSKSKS
# Chain of UniProt P49448 (P49448 whole entry, looked up): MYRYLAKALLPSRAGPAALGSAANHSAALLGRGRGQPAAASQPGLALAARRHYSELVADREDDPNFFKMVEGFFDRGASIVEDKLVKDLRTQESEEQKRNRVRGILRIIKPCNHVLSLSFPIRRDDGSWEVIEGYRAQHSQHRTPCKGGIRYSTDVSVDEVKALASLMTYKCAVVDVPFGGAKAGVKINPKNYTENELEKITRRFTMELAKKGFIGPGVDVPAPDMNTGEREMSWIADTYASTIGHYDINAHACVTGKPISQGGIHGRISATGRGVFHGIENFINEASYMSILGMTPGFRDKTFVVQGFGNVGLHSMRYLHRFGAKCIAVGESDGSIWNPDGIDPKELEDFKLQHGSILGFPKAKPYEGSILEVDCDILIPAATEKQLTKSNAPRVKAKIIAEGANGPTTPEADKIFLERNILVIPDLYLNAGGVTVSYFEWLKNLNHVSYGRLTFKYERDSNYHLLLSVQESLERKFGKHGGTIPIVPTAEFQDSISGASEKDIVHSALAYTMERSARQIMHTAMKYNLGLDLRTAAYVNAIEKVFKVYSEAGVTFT
# Chain of UniProt P08236 (P08236 whole entry, looked up): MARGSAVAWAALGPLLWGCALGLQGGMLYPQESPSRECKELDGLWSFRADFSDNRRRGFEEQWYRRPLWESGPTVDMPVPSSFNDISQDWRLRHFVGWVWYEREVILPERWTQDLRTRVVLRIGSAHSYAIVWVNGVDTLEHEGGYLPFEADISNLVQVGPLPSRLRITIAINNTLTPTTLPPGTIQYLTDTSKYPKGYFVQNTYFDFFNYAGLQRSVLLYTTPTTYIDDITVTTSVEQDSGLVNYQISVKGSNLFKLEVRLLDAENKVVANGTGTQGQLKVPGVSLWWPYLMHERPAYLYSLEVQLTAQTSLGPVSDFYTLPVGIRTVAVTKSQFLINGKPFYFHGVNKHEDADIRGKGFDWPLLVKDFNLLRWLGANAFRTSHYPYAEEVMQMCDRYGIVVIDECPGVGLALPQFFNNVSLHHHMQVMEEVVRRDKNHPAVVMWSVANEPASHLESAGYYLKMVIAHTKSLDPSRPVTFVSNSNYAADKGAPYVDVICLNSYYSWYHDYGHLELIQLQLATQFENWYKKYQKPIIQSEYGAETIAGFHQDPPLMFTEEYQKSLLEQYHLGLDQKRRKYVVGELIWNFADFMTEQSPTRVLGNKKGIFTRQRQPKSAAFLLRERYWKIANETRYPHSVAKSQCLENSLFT
# Chain of UniProt Q16774 (Q16774 whole entry, looked up): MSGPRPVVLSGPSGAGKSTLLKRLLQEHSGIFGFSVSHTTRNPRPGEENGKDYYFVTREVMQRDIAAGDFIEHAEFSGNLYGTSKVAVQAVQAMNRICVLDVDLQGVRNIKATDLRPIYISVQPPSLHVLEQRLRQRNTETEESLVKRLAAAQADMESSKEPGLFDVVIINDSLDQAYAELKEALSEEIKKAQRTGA
Target,log2 fold change (IRAK-1-4 Inhibitor I),log2 fold change (ibrutinib),log2 fold change [1],log2 fold change (ralimetinib),log2 fold change [2],log2 fold change [3],log2 fold change [4],log2 fold change (pinometostat),log2 fold change [5],log2 fold change [6],log2 fold change [7],log2 fold change [8],log2 fold change [9],log2 fold change [10],log2 fold change (Nexturastat A),log2 fold change (vemurafenib),log2 fold change [11],log2 fold change [12],log2 fold change (givinostat),log2 fold change (barasertib)
HDGFL2 (UniProt Q7Z4V5),0.01,-0.039,0.011,-0.019,0.041,-0.017,-0.022,-0.051,0.029,-0.709 (active),-0.281 (active),0,-0.006,0.049,0.063,-0.022,0.007,-0.078,0.049,0.037
GNAS (UniProt Q5JWF2),-0.04,0.001,-0.059,0.009,0.022,0.041,-0.009,0,-0.059,0.073,0.105,-0.043,-0.014,-0.027,-0.01,0.034,-0.027,0.067,-0.036,-0.011
GUSB (UniProt P08236),0.037,-0.016,-0.075,-0.013,0.011,0.025,-0.005,-0.032,0.174,-0.077,-0.013,-0.014,-0.027,-0.073,0.277,0.06,0.03,-0.038,-0.501 (active),-0.048
GLUD2 (UniProt P49448),0.025,0.045,0.113,0,0.098,-0.041,0.014,-0.013,-0.098,0.127,0.104,0.006,-0.062,-0.015,-0.045,0.017,0.006,0.238,-0.107,0.015
HADHA (UniProt P40939),-0.001,0.175,-0.358,0.058,-0.132,0.43,-0.116,-0.064,-0.125,0.054,0.307,-0.203,0,-0.022,-0.1,-0.017,-0.006,0.1,0.044,-0.013
GEMIN6 (UniProt Q8WXD5),0.035,0.021,0.016,0.188,-0.03,-0.012,-0.226,0.046,-0.004,0.03,-0.049,-0.05,0.014,0.015,0.134,0.073,-0.001,0.008,-0.088,-0.053
H2AZ1 (UniProt P0C0S5),-0.115,0.087,-0.125,0.247,0.031,-0.022,0.244,0.268,0.022,1.74 (active),-0.051,0,-0.174,-0.01,0.75 (active),-0.209,0.233,0.074,0.454,-0.083
FIS1 (UniProt Q9Y3D6),0.029,0.003,0.067,-0.036,0.029,-0.023,-0.025,-0.074,0.004,-0.031,-0.024,0.006,0,0,-0.018,0.048,-0.046,-0.009,-0.014,-0.027
HDAC6 (UniProt Q9UBN7),-0.086,0.314,-0.03,0.034,-0.023,0.069,-0.025,0.009,-0.046,0.021,0.016,-0.041,0.022,-0.091,0.522 (active),0.004,-0.018,-0.015,1.03 (active),0
GUK1 isoform 2 (UniProt Q16774),-0.076,-0.033,-0.162,0.038,-0.234,-0.033,0.167,-0.037,-0.074,0.092,0.173,-0.062,-0.018,0.093,-0.065,0.118,-0.002,0.026,0.072,-0.018
GAGE12F (UniProt P0CL80),0.045,0.025,0.037,-0.038,0.02,0.015,0.019,-0.06,0.004,0.128,-0.005,-0.035,0.006,0.061,0.036,0.019,-0.018,-0.031,-0.076,0.01
GLUL (UniProt P15104),0.054,0.009,-0.049,-0.02,0.018,0.058,-0.013,-0.021,0.105,-0.058,-0.008,-0.003,0.055,-0.013,-0.02,-0.04,-0.084,-0.016,-0.082,0.004
